The nature of test [1]: Cytotoxicity counterscreen for NFkB agonists and antagonists (AID 624476).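 Also: cells exposed to compound for 48 hours.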 Also: potency is read from the fitted curve at half-maximal effect.
The nature of test [2]: qHTS Assay for Identification of Small Molecule Agonists for NFkB Signaling Pathway. (AID 624478).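 Also: compounds tested together with TNF alpha at its EC50 of 10 pM; 0% is about no effect.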 The method, boiled down: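 ME-180 cervical carcinoma, stable NFkB-RE beta-lactamase reporter; 1000 cells/well, overnight attachment; cpd + TNF alpha 10 pM final, 5 h 37 C; LiveBLAzer 2 h RT; FRET 460/530 nm, ex 405 nm.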
Test [3] is described as follows: qHTS Assay for Identification of Small Molecule Antagonists for NFkB Signaling Pathway. (AID 624479; calls by dose curve;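 also: pathway stimulated with TNF alpha; % is scaled to controls: 0 for no effect and ±100 for the full control effect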).
The nature of test [4]: Cell Proliferation Assay against the TMD8 Cell Line (AID 651645).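 Also: cells exposed to compound for 48 h before reading.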 As to conditions: TMD8 DLBCL cell line proliferation/viability; at 46.1 µM (top of the series) unless noted. The method, boiled down: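 Luminescent ATP read-out (CellTiter-Glo, 15 min RT) after 48 h compound exposure of log-growing TMD8 cells at 37C; percent activity scaled between DMSO as 100% and 9.2 uM bortezomib final as 0%.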

Test [5] in a line: Cell Proliferation Assay against the HBL1 Cell Line (AID 651646).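 Also: cells exposed to compound for 48 h before reading.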 As to conditions: HBL1 DLBCL cells; at 46.1 µM (top of the series) unless noted. The method, boiled down: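 Luminescent ATP read-out (CellTiter-Glo) after 48 h compound exposure of HBL1 cells at 37 °C; percent activity was scaled between DMSO as 100% and 9.2 uM bortezomib (final) as 0%.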
Test [6] is described as follows: Cell Proliferation Assay against the TMD8 Cell Line (Caspase readout at 8 hrs) (AID 651713). In outline:
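Seed log-phase TMD8 cells, add compound by pin tool, incubate 8 h at 37C under 5% CO2, equilibrate to room temperature, add Caspase-Glo, wait 15 min, read luminescence; percent activity uses DMSO and 9.2 uM bortezomib controls.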

Test [7] concerns the target Tyrosine-protein kinase Yes (Homo sapiens) (UniProt P07947). Kind of test: qHTS for small molecule inhibitors of Yes1 kinase: Primary Screen (AID 686947). Also: nearly all actives have a fitted effect of over 60% in size. Also: potency is read from the fitted curve at half-maximal effect. The method, boiled down: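 Yes1 (4 nM) preincubated 20 min with compound, then 60 min room-temperature reaction with 0.1 mM ATP and 0.3 mg/mL poly(E4Y) in pH 7.5 Tris, 10 mM MgCl2. ADP measured by ADP-Glo luminescence, normalised to enzyme/no-enzyme controls.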

The nature of test [8]: qHTS for small molecule inhibitors of Yes1 kinase: Counter Assay (AID 686950).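 Also: no kinase present so only ADP-Glo detection of a fixed ADP amount is tested; luminescence from ADP-Glo reporting ADP in a fixed ATP and ADP mixture; 0% = DMSO wells with ATP plus ADP and -100% = ATP-only wells without ADP.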 In outline: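 Luminescence read-out from ADP-Glo quantifies a fixed ADP amount (0.02 mM ADP with 0.08 mM ATP) after 60 min at room temperature; signal is normalized between DMSO wells with ATP/ADP and with 0.1 mM ATP alone.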
Test [9] in a line: Cell Proliferation Assay against the TMD8 Cell Line (Caspase readout at 16 hrs) (AID 651712). Also: potency is read from the fitted curve at half-maximal effect. In outline:
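Apoptotic response of TMD8 cells was judged from caspase 3/7 activation following a 16 hour compound incubation at 37 °C. Luminescent signal was converted to percent activity, with DMSO set as 0% and 9.2 uM final bortezomib as 100%.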

Each structure is given as a SMILES string. Records with an inconclusive call do not appear. Active and inactive are the calls of the source. Unless noted, calls follow the shape of the dose curve; as a rule, active = well fitted curve in the direction sought with a large enough effect; inconclusive = small, poorly fitted or top-dose-only effect, or another doubt; inactive = no such curve, though single readings can be large; an effect the other way counts as inactive or inconclusive.

Chain of Tyrosine-protein kinase Yes (Homo sapiens) (P07947 whole entry, looked up): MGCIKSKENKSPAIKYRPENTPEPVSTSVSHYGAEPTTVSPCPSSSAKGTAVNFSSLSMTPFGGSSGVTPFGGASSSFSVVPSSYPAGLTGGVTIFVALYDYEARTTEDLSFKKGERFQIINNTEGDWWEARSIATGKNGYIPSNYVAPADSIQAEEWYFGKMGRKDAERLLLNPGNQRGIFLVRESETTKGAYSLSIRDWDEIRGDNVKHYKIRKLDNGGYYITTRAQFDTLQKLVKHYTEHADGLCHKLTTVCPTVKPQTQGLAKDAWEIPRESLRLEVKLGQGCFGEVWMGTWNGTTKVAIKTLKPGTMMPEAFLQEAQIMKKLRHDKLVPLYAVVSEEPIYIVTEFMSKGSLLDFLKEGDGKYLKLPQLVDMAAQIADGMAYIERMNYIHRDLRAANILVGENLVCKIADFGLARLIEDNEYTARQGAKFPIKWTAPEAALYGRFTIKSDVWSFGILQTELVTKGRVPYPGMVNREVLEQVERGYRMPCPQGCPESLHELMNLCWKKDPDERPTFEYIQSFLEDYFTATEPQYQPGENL

For the compound `Cc1cc(-c2nnc3n2CCCCC3)c(C)n1-c1ccc(F)cc1`, the Potency result in test [1], in [3] and in [6] was “inactive” throughout. Besides, the compound was called inactive in [2] and in test [8]. Further, in test [4], the viability (% of control) was determined as 6.21%. Also, the viability, percent of control in [5] was found to be 4.79%. In [7], the Potency is 34.5 µM (active).

`NC(=O)C1CCCc2c1[nH]c1ccc(Cl)cc21` (stereo unspecified): the Potency entry in [1], in [3], in test [9] and in test [6] was “inactive” throughout. Moreover, the compound was classed as inactive in test [2] and in test [8]. Besides, in test [4], the viability (% of control) was 94.1%. For the same compound, in test [5], the viability, percent of control stood at 73.1%.

On to `C[C@@H]1CN(Cc2ccc(F)cc2)[C@@H](C)CN1C(=O)c1cc2c(C(=O)C(=O)N(C)C)cn(C)c2cc1Cl`, for which the Potency entry in test [1], in test [3], in test [6] and in test [7] was “inactive” throughout. The compound was called inactive in test [2] and in test [8]. In test [4], the viability (% of control) turned out to be 61.8%. Moreover, the viability, percent of control in test [5] amounted to 78.3%.

`NC(=O)c1ccc(I)c([N+](=O)[O-])c1`: the Potency entry in [1], in [3], in [9] and in test [6] was “inactive” throughout. Also, the outcome in test [2] and in [8] was inactive. The viability (% of control) in test [4] is 92.9%. The viability, percent of control in [5] was 76.7%.

On to `CCc1cncnc1N1CCN(Cc2nc3ccc(C(F)(F)F)cc3[nH]2)CC1`, for which the Potency entry in test [1], in test [3], in test [6] and in test [7] was “inactive” throughout. Moreover, the compound was called inactive in test [2] and in [8]. In test [4], the viability (% of control) amounted to 56.3%. Also, the viability, percent of control in test [5] stood at 82.4%.

Take `CCOc1cc(N2CCC(O)CC2)ccc1Nc1ncc2c(n1)N(C)c1ccccc1C(=O)N2C`: the Potency entry in test [1] and in test [7] was “inactive” in each case. Moreover, the outcome in test [2] and in [8] was inactive. For the same compound, the viability (% of control) in test [4] worked out at 2.87%. Further, in test [5], the viability, percent of control was found to be 29%. For the same compound, the Potency in test [9] is 20.9 µM (active).

In the case of `Nc1cccc(S(=O)(=O)N2CCCN(S(=O)(=O)c3ccc4c(c3)OCCO4)CC2)c1`, the Potency result in [1], in test [9], in test [6] and in test [7] was “inactive” in each case. Further, the call in test [2] and in test [8] was inactive. In test [4], the viability (% of control) amounted to 46.2%. The viability, percent of control in [5] worked out at 78.2%.

As to `Nc1nc2[nH]cc(CCc3ccc(C(=O)N[C@@H](CCC(=O)O)C(=O)O)cc3)c2c(=O)[nH]1`, the Potency entry in test [1], in test [3], in test [9] and in [6] was “inactive” throughout. For the same compound, the viability (% of control) in [4] worked out at 40%. The viability, percent of control in [5] came to 74.6%. The compound was classed as inactive in [8].

Consider `COc1ccc(-c2c(-c3ccc(O)cc3O)n[nH]c2C)cc1`, for which the Potency entry in test [1] and in [6] was “inactive” throughout. The call in test [2] and in test [8] was inactive. Further, in test [4], the viability (% of control) amounted to 86.4%. In addition, in test [5], the viability, percent of control was determined as 72.3%. For the same compound, the Potency in [7] was 8.67 µM (active).

In the case of `COc1c(Cl)cc2c([nH]c3cnccc32)c1NC(=O)c1cccnc1C`, the Potency result in [1], in test [9], in test [6] and in test [7] was “inactive” each time. Moreover, the compound was called inactive in test [2] and in test [8]. For the same compound, the viability (% of control) in test [4] came out at 68.9%. Further, in test [5], the viability, percent of control was determined as 62.3%.

In the case of `O=C1CCCC2=C1C(c1[nH]ncc1Cl)N=C(Nc1nc3ccccc3o1)N2` (stereo unspecified), the Potency result in [1], in test [3], in test [9], in test [6] and in test [7] was “inactive” each time. Moreover, in test [4], the viability (% of control) was 75.7%. Besides, the viability, percent of control in [5] was 71.6%. Moreover, in [8], the compound was called inactive.

With `CCCCCCCc1ccc(CCc2cccc(O)c2C(=O)O)cc1`, the Potency in test [1] is 23.5 µM (active). Also, the compound was classed as inactive in test [2] and in test [8]. Besides, the viability (% of control) in test [4] turned out to be 64.1%. In test [5], the viability, percent of control came out at 51.5%. In addition, the Potency entry in test [6] was “inactive”.

With `O=C(C=Cc1ccc(/C=C/C(=O)Nc2ccc(C3=NCCN3)cc2)cc1)Nc1ccc(C2=NCCN2)cc1`, the Potency result in test [1], in [3], in test [9], in test [6] and in test [7] was “inactive” each time. Moreover, the viability (% of control) in test [4] came to 92.1%. Moreover, the viability, percent of control in test [5] was 97.4%. In addition, in test [8], the result was inactive.

Regarding `Cc1cccc(-c2nn(C(=S)Nc3ccccc3)cc2-c2ccnc3ccccc23)n1`, the Potency result in test [1] and in test [6] was “inactive” in each case. Besides, the outcome in test [2] and in [8] was inactive. For the same compound, the viability (% of control) in test [4] was 60.3%. Further, in test [5], the viability, percent of control was found to be 94.2%. Further, the Potency in [7] was 2.44 µM (active).

Values taken from PubChem BioAssay (NCATS).
